Calls of active or inactive are those of the source. Unless noted, calls follow the shape of the dose curve; as a rule, active = well fitted curve in the direction sought with a large enough effect in the repeat runs; inconclusive = weak or mixed curves; inactive = no such curve, though single readings can be large; an effect the other way counts as inactive or inconclusive. Non-standard residues stand in square brackets, D forms with d. Residues, ends and D or L forms follow the SMILES beside them. Orn = NCCC[C@H](N)C(=O)O

Test [1] is described as follows: qHTS assay to test for compound auto fluorescence at 460 nm (blue) in HEK293 cell free culture (AID 720681). In short, it runs like this:
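Compounds were added to cell-free DMEM with 10% FBS and fluorescence read directly. The blue channel used 405 nm excitation and 460 nm emission, with triamterene as the reference fluorophore.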

Test [2] in a line: qHTS assay to test for compound auto fluorescence at 535 nm (green) in HEK293 cell free culture (AID 720682). In outline:
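Intrinsic compound fluorescence is measured in culture medium containing 10% FBS, with excitation at 485 nm and detection at 535 nm, referenced to fluorescein.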

The nature of test [3]: qHTS assay to test for compound auto fluorescence at 590 nm (red) in HEK293 cell free culture (AID 720683). In outline: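 Cell-free wells of DMEM with 10% FBS received compound, and intrinsic fluorescence was read at excitation/emission 540/590 nm. Values expressed as equivalence to Rose Bengal sodium.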
A short description of test [4]: qHTS assay to test for compound auto fluorescence at 590 nm (red) in HepG2 cell free culture (AID 720684). In outline:
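Compound was pinned into wells holding MEM with 10% FBS and no cells, and red fluorescence was read at Ex/Em 540/590 nm. Signal is expressed as auto fluorescence equivalency relative to Rose Bengal sodium.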

Test [5] is described as follows: qHTS assay to test for compound auto fluorescence at 460 nm (blue) in HepG2 cell free culture (AID 720685). In short, it runs like this: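 Compound (23 nL) or DMSO pinned into cell-free MEM with 10% FBS; blue fluorescence read at 405/460 nm excitation/emission, expressed as auto-fluorescence equivalency to triamterene.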
A short description of test [6]: qHTS assay to test for compound auto fluorescence at 535 nm (green) in HepG2 cell free culture (AID 720686).
The nature of test [7]: qHTS assay to test for compound auto fluorescence at 460 nm (blue) in HepG2 cells (AID 720687). In short, it runs like this: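 HepG2 cells in MEM with 10% FBS, attached overnight at 37 C, were exposed to compound or DMSO for 1 hr at 37 C, 5% CO2. Blue fluorescence was read at 405/460 nm, with triamterene as reference fluorophore.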
Test [8] concerns the target Glucocorticoid receptor (Homo sapiens) (UniProt P04150). In words: qHTS assay to identify small molecule agonists of the glucocorticoid receptor (GR) signaling pathway (AID 720691; active = well fitted activation curve with a large enough effect in the signal ratio in the repeat runs, not every such curve was filed as active; inconclusive = weak or mixed curves, or effect the other way; inactive = no such curve, though single readings can be large or run the other way; the % refers to the signal ratio; also: potency is read from the fitted curve at half-maximal effect). The settings on record: GR-bla HeLa, beta-lactamase reporter ratio, 18 h; activation: at 62.4 µM (top of the series). In outline:
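Reporter read-out: fluorescence intensity following 2 h room-temperature LiveBLAzer B/G FRET substrate loading. Prior step: GR-bla HeLa cells held 4 h, then treated 18 h at 37 C.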

Test [9] has the same target. In words: qHTS assay to identify small molecule antagonists of the glucocorticoid receptor (GR) signaling pathway (AID 720692; active = well fitted inhibition curve with a large enough effect in the signal ratio in the repeat runs, not every such curve was filed as active; inconclusive = weak or mixed curves, or effect the other way; inactive = no such curve, though single readings can be large or run the other way; the % refers to the signal ratio; also: potency is read from the fitted curve at half-maximal effect). In outline: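 Dexamethasone (5 nM final) stimulated a stably integrated GRE-beta-lactamase reporter in HeLa cells during 18 h co-incubation with compounds; signal was quantified as fluorescence intensity of B/G FRET substrate after 2 h.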
A short description of test [10]: qHTS assay to identify small molecule antagonists of the glucocorticoid receptor (GR) signaling pathway - cell viability counter screen (AID 720693). Also: nearly all actives have a fitted effect of over 55% in size. Also: potency is read from the fitted curve at half-maximal effect.
Test [11] can be described thus: qHTS assay for identifying genotoxic compounds that show differential cytotoxicity against isogenic chicken DT40 cell lines with known DNA damage response pathways - wild type cell line (AID 743012). Also: nearly all actives have a fitted effect of over 60% in size. Also: potency is read from the fitted curve at half-maximal effect. In outline: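 Using parental DT40 (300 cells/well), compounds delivered in DMSO incubate 40 h at 37 C/5% CO2. CellTiter-Glo reagent then stands 30 min at room temperature, and luminescence gives cell viability.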

Test [12] is described as follows: qHTS assay for identifying genotoxic compounds that show differential cytotoxicity against isogenic chicken DT40 cell lines with known DNA damage response pathways - Rev3 mutant cell line (AID 743014). Also: nearly all actives have a fitted effect of over 55% in size. Also: potency is read from the fitted curve at half-maximal effect.
Test [13] is described as follows: qHTS assay for identifying genotoxic compounds that show differential cytotoxicity against isogenic chicken DT40 cell lines with known DNA damage response pathways - Rad54/Ku70 mutant cell line (AID 743015). Also: nearly all actives have a fitted effect of over 60% in size. Also: potency is read from the fitted curve at half-maximal effect.
A short description of test [14]: qHTS assay to identify small molecule antagonists of the androgen receptor (AR) signaling pathway - cell viability counter screen (AID 743033; also: nearly all actives have a fitted effect of over 45% in size; also: potency is read from the fitted curve at half-maximal effect).
Test [15] can be described thus: qHTS assay to identify small molecule antagonists of the androgen receptor (AR) signaling pathway using the MDA cell line - cell viability counter screen (AID 743041; also: nearly all actives have a fitted effect of over 45% in size; also: potency is read from the fitted curve at half-maximal effect). In short, it runs like this: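 MDA-kb2 AR-luc cells (MMTV-luciferase, AR/GR responsive) treated with compounds plus R1881 agonist for 16 h at 37C. CellTiter-Fluor added at 15.5 h; fluorescence read after 30 min in the same wells.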

Test [16] in a line: qHTS assay to test for compound auto fluorescence at 535 nm (green) in HEK293 cells (AID 720680).
The target of test [17] is Androgen receptor (Homo sapiens) (UniProt P10275). As to the kind of experiment: qHTS assay to identify small molecule antagonists of the androgen receptor (AR) signaling pathway (AID 743035; active = well fitted inhibition curve with a large enough effect in the signal ratio in the repeat runs, not every such curve was filed as active; inconclusive = weak or mixed curves, or effect the other way; inactive = no such curve, though single readings can be large or run the other way; the % refers to the signal ratio). In outline:
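Using qHTS, AR-UAS-bla GripTite HEK293 cells received compound, then R1881, and were cultured 16 h at 37C/5% CO2 before a 2 h room-temperature LiveBLAzer B/G FRET substrate step and fluorescence measurement.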

The target is the same in test [18]. As to the kind of experiment: qHTS assay to identify small molecule agonists of the androgen receptor (AR) signaling pathway using the MDA cell line (AID 743040; also: nearly all actives have a fitted effect of over 20% in size). In short, it runs like this:
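MDA-kb2 breast carcinoma cells carrying MMTV-luciferase (responsive to AR and GR), plated 5 h then treated 16 h with compounds at 37C, 0% CO2. Read-out was ONE-Glo luminescence after 30 min at room temperature.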

The target is the same in test [19]. In words: qHTS assay to identify small molecule antagonists of the androgen receptor (AR) signaling pathway using the MDA cell line (AID 743042; also: nearly all actives have a fitted effect of over 55% in size). In outline: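 MDA-kb2 breast carcinoma cells carrying MMTV-luciferase (AR/GR responsive) were co-treated with compounds and the agonist R1881 for 16 h at 37C. Inhibition read as ONE-Glo luminescence; CellTiter-Fluor fluorescence measured in parallel for cytotoxicity.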

The target is the same in test [20]. In words: qHTS assay to identify small molecule agonists of the androgen receptor (AR) signaling pathway (AID 743036; active = well fitted activation curve with a large enough effect in the signal ratio in the repeat runs, with a control signal flat, not every such curve was filed as active; inconclusive = weak or mixed curves, or effect the other way; inactive = no such curve, though single readings can be large or run the other way; the % refers to the signal ratio). In outline: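 Agonist activity was scored by beta-lactamase reporter fluorescence in stably transfected HEK293 cells exposed to compounds for 16 h at 37C and 5% CO2. Substrate loading took 2 h at room temperature.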

Sequence of Androgen receptor (Homo sapiens) (P10275 whole entry, looked up): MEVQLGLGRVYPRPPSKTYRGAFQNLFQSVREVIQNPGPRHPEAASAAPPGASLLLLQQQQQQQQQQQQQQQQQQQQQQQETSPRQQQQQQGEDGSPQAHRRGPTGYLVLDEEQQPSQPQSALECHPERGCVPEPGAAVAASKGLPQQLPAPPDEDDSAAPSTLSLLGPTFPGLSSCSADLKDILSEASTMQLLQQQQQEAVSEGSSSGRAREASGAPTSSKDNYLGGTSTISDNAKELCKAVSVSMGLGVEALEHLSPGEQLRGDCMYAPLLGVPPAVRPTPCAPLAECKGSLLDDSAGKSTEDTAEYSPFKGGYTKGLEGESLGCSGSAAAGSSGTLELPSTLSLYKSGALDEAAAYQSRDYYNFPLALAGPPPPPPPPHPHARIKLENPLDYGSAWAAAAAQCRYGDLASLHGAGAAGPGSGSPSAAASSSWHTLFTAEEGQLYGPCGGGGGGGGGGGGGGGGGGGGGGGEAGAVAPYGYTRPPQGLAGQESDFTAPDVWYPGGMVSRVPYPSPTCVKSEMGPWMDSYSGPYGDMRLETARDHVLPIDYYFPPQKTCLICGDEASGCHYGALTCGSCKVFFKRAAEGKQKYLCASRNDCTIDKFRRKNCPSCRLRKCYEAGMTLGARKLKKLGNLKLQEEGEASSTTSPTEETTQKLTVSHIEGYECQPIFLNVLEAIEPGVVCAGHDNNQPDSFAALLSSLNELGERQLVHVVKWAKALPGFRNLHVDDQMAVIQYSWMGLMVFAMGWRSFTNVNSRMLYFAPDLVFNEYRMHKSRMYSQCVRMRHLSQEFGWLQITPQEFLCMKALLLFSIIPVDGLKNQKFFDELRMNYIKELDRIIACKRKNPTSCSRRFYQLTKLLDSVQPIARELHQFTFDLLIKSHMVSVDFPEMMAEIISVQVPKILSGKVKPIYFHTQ
Sequence of Glucocorticoid receptor (Homo sapiens) (P04150 whole entry, looked up): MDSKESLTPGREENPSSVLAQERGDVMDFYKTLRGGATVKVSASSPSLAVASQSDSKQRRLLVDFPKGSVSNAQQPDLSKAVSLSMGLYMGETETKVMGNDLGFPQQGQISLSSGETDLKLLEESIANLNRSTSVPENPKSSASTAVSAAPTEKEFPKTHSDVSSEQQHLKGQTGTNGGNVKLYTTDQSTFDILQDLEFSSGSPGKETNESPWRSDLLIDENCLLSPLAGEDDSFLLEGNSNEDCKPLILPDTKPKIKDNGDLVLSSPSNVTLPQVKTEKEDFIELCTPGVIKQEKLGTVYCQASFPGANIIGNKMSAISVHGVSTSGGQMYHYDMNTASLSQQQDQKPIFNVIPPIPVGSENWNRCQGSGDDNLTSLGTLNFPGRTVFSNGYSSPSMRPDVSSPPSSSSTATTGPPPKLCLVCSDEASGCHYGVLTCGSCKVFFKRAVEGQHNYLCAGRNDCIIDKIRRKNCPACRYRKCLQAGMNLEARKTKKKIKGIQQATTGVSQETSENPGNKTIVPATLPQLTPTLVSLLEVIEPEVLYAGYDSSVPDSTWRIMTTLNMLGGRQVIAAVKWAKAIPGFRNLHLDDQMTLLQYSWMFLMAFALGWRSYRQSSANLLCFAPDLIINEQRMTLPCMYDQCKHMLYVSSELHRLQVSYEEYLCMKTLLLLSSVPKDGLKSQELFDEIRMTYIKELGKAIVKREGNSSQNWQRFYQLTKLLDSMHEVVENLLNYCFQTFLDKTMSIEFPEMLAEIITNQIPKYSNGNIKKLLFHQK

In the case of `COC1=C(OC)C(=O)C(C/C=C(\C)CC/C=C(\C)CC/C=C(\C)CC/C=C(\C)CC/C=C(\C)CC/C=C(\C)CC/C=C(\C)CC/C=C(\C)CC/C=C(\C)CCC=C(C)C)=C(C)C1=O`, the Potency result in test [1], in test [5], in [6], in [7], in test [8] and in test [9] was “inactive” in each case. Also, the Potency entry in [10], in test [11], in test [12], in test [13], in test [14] and in test [15] was “inactive” in each case. Further, the call in test [2], in [3] and in test [4] was inactive.
With `CCOc1ccc(S(=O)(=O)O)c2cccnc12`, the molecule was classed as inactive in [16] and in test [4]. Besides, the Potency result in test [5], in test [6], in [7], in [8], in test [9] and in [10] was “inactive” each time. For the same molecule, the Potency result in [12], in test [13], in test [14] and in test [15] was “inactive” throughout.
Take `O=C(O)/C=C/C(O)c1ccc(Cl)cc1` (centres undefined): the Potency result in test [1], in [5], in test [6], in test [7], in test [8] and in test [9] was “inactive” each time. Also, the Potency result in [10], in [11], in test [13], in test [14], in test [17] and in [18] was “inactive” each time. Further, the Potency result in test [15] and in test [19] was “inactive” each time. Besides, the call in [2], in test [3] and in [4] was inactive.
With `CCCCCCCCCC(=O)NO`, the outcome in test [16], in [2] and in test [3] was inactive. Further, the Potency result in test [5], in test [6], in test [7], in test [10], in [11] and in test [14] was “inactive” each time. Besides, the Potency result in [15] is “inactive”.
In the case of `CC1(C)S[C@@H]2[C@H](N3C(=O)C(c4ccccc4)NC3(C)C)C(=O)N2[C@H]1C(=O)O` (some centres undefined), the molecule was classed as inactive in test [16], in test [2] and in test [3]. In addition, the Potency result in test [5], in test [6], in [7], in test [10], in test [11] and in [13] was “inactive” throughout. Moreover, the Potency result in test [14] and in test [15] was “inactive” each time.
In the case of `C=CC[N@@+]12CC[C@@]34c5ccccc5N5/C=C6/[C@H]7C[C@H]8[C@@]9(CC[N@@+]8(CC=C)C/C7=C/CO)c7ccccc7N(/C=C(/[C@@H](C[C@@H]31)/C(=C\CO)C2)[C@H]54)[C@@H]69`, the result in test [16], in test [2] and in test [3] was inactive. The Potency result in test [6], in test [8], in test [9], in test [10], in test [12] and in test [13] was “inactive” each time. For the same molecule, the Potency entry in [14] and in test [15] was “inactive” in each case.
On to `CC(C)C[C@@H]1NC(=O)[C@H](CCCN)NC(=O)[C@H](C(C)C)NC(=O)[C@@H]2CCCN2C(=O)[C@@H](Cc2ccccc2)NC(=O)[C@H](CC(C)C)NC(=O)[C@H](CCCN)NC(=O)[C@H](C(C)C)NC(=O)[C@@H]2CCCN2C(=O)[C@@H](Cc2ccccc2)NC1=O` (cyclo(V[Orn]L[dF]PV[Orn]L[dF]P)), for which the molecule was called inactive in [16], in [2] and in test [4]. The Potency result in test [5] and in test [6] was “inactive” throughout. For the same molecule, the Potency was 23.9 µM [inconclusive] (active) in test [8]; 19 µM (active) in test [10]; 0.376 µM (active) in test [11]; 0.075 µM (active) in test [12]; 0.0944 µM (active) in test [13]; 2.68 µM (active) in test [14]. Also, in test [15], the Potency is 1.97 µM (active).
As to `OCC1(CO)COC(C(Cl)(Cl)Cl)OC1`, the molecule was called inactive in [16] and in test [3]. The Potency entry in test [5], in test [6], in test [8], in test [10], in test [11] and in [12] was “inactive” in each case. Also, the Potency result in [14] and in test [15] was “inactive” in each case.
Consider `CC(C)(C)c1ccc2c(S(=O)(=O)O)c(C(C)(C)C)ccc2c1`, for which the outcome in test [16], in test [2], in test [3] and in test [4] was inactive. Moreover, the Potency entry in test [6], in test [7], in [8], in [9], in test [10] and in [11] was “inactive” in each case. Further, the Potency result in [13], in test [14] and in test [15] was “inactive” each time.
As for `C[C@H](NCCc1ccc(O)cc1)[C@H](O)c1ccc(O)cc1`, the Potency entry in [1], in [5], in test [6], in [7], in test [8] and in test [9] was “inactive” in each case. For the same molecule, the Potency entry in [10], in test [11], in test [12], in test [14] and in [15] was “inactive” in each case. Also, the call in test [2], in [3] and in [4] was inactive.
`Oc1ccc(Cl)c2c1CCC2`: the call in test [16], in test [2] and in [3] was inactive. Further, the Potency result in test [5], in test [6], in test [7], in test [8], in test [10] and in [11] was “inactive” throughout. Besides, the Potency result in test [12], in test [13], in test [14], in test [17], in test [20] and in [18] was “inactive” in each case. Besides, the Potency entry in test [15] and in test [19] was “inactive” each time.
Turning to `NCCCC[C@H](NC(=O)[C@@H]1CCCN1C(=O)[C@@H]1CSSC[C@H](N)C(=O)N[C@@H](Cc2ccc(O)cc2)C(=O)N[C@@H](Cc2ccccc2)C(=O)N[C@@H](CCC(N)=O)C(=O)N[C@@H](CC(N)=O)C(=O)N1)C(=O)NCC(N)=O`, the molecule was classed as inactive in [16], in test [2] and in test [3]. Further, the Potency result in test [5], in [6], in test [7], in test [8], in test [9] and in test [10] was “inactive” in each case. Moreover, the Potency result in test [11], in test [12], in [13], in test [14], in [17] and in test [20] was “inactive” in each case. In addition, the Potency entry in [18], in [15] and in test [19] was “inactive” throughout.
With `CC(C)[N+]1(C)[C@@H]2CC[C@H]1CC(OC(=O)C(CO)c1ccccc1)C2` (some centres undefined), the result in test [16], in [2], in test [3] and in test [4] was inactive. Further, the Potency entry in test [5], in test [6], in [7], in [8], in test [10] and in test [14] was “inactive” each time. Further, the Potency result in [15] was “inactive”.
Turning to `O=C1OC(O)C(C(Cl)Cl)=C1Cl` (centres undefined), the call in [16], in test [2], in test [3] and in test [4] was inactive. Also, the Potency entry in test [5], in [6], in test [7] and in [15] was “inactive” in each case. Besides, the Potency is 25.3 µM (active) in test [9]; 17.8 µM (active) in [11]; 1.26 µM (active) in test [12]; 19.9 µM (active) in test [13]; 22.5 µM (active) in [14].

For the origin of these results see PubChem BioAssay (Tox21).
